Bioassay records as filed in PubChem.
The list is not random: actives were taken first. Their share in the collection is about 4%.
UGM FP inh: M. tuberculosis UGM enzyme inhibitors, primary screen, biochemical, fluorescence polarization, single point; UDP-galactopyranose mutase (Mycobacterium tuberculosis (strain ATCC 25618 / H37Rv)), …; purified UGM, fluorescence polarization probe displacement; inhibition, % at 10 µM; 0.06% of 320,000 active; in the data active = inhibition above about 10%, passing the limit was not always enough
Mtb FBA inh: Mtb FBA enzyme inhibitors, primary screen, biochemical, fluorescence, strain H37Rv; Fructose-bisphosphate aldolase (Mycobacterium tuberculosis (strain ATCC 25618 / H37Rv)), …; inhibition, % at 1 µM; 2.3% of 360,000 active; purified M. tuberculosis FBA, fluorescence read-out; in the data active = inhibition above about 27%;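 note: 0% = vehicle and 100% = reference inhibitor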
Mtb bLac sens: beta-lactam sensitization of Mtb H37Rv, H37Rv | inhibition, % at 25 µM | 0.27% of 330,000 active | M. tuberculosis H37Rv growth with meropenem, percent inhibition; call rule not given here;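 note: growth measured after seven days incubation then overnight dye step; 0% = bacteria only wells and 100% = bacteria with antibiotic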
Rv3671c protease: Rv3671c serine protease inhibitors, primary screen, biochemical, fluorescence polarization, M. tuberculosis H37Rv; P9WHR9; inhibition, % at 5.96 µM; 0.048% of 320,000 active; AID 2606, 2010; in the data active = inhibition above about 38%;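 note: extracellular domain of Rv3671c used as enzyme; 0% = enzyme with DMSO and 100% = no enzyme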
Target sequence (P9WHR9 whole entry, looked up, the tested form may be a part): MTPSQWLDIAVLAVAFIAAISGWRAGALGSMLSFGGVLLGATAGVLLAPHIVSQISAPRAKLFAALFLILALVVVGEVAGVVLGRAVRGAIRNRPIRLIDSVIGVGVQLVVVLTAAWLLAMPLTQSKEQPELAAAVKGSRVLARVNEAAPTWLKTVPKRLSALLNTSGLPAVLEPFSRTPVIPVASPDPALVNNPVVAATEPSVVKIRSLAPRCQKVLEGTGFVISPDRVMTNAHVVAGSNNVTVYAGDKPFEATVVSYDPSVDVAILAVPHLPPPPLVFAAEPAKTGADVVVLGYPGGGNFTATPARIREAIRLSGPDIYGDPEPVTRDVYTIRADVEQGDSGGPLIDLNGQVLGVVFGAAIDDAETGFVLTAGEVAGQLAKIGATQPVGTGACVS
RecA intein inh: Mtb RecA intein splicing inhibitors, primary screen, biochemical, fluorescence, HTS; Protein RecA (Mycobacterium tuberculosis (strain ATCC 25618 / H37Rv)), P9WHJ3; cell-free RecA intein splicing; inhibition, % (test concentration not listed); 0.75% of 290,000 active; AID 2221, 2009; in the data active = inhibition above about 30%;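 note: 0% = vehicle wells and 100% = reference inhibitor control wells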
GDH-TPI counter: GDH-TPI coupling enzyme inhibitors, primary screen, artefact control for M. tuberculosis FBA inhibitor project, biochemical, absorbance, full deck | AID 588335, 2011 | GDH-TPI coupled enzyme counterscreen, NADH absorbance | inhibition, % at 4.8 µM | 1.2% of 360,000 active; in the data active = inhibition above about 30%;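 note: 0% = DMSO wells and 100% = wells lacking the enzyme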
An asterisk follows results filed as active; i = inactive; · = no result given; + = active, no number.

SMILES | UGM FP inh | Mtb FBA inh | Mtb bLac sens | Rv3671c protease | RecA intein inh | GDH-TPI counter
Cn1cc(C(=O)N/N=C/c2cccc(O)c2)ccc1=O | -2.2 | -1.4 | 1.2 | -8.4 | -0.3 | 4.8
Cc1sc(=NC(=O)c2ccco2)n(C)c1-c1ccc(Cl)cc1 | 2.7 | 4.9 | 1.8 | -0.6 | 3.9 | 51.7*
COCCNc1nnnc2c1sc1nc(N3CCOCC3)c3c(c12)CC(C)(C)OC3 | 0.8 | 0.8 | -3.3 | -4.6 | -0.2 | 7.6
CCCNC(=O)C1(C)CCCN(Cc2cccc(C#N)c2)C1 (stereo not given) | · | 4.6 | · | · | · | 8.0
CCC(C)[C@H]1COCCS(=O)(=O)N1Cc1ccc(Cl)cc1Cl (stereo not given in full) | 0.0 | 6.2 | -1.5 | -7.7 | 9.1 | 12.1
COc1cccc(-c2cc(C(F)(F)F)c(C#N)c(=O)[nH]2)c1 | 1.7 | + | -4.1 | -7.3 | -16.3 | 5.7
COc1ccc2nc(N3CCN(C(=O)C4COc5ccccc5O4)CC3)sc2c1 (stereo not given) | -1.0 | 2.8 | 77.7 | 0.4 | 4.6 | 15.9
O=c1[nH]c(NCCO)nc2c1C1(CCCC1)Cc1ccccc1-2 | 3.9 | 112.5* | -0.6 | -0.9 | -0.5 | 8.9
COc1ccc(-c2nc3ccccc3nc2-c2ccc(OC)cc2)cc1 | 2.0 | 10.2 | 3.2 | -12.0 | 1.8 | 22.4
COc1ccc(-c2cc3ccc(OC(C)C(=O)O)cc3oc2=O)cc1 (stereo not given) | 1.3 | + | -1.3 | · | -198.5 | 16.1
Cc1ccccc1N1CC(C(=O)Nc2ccncc2)CC1=O (stereo not given) | 0.1 | -0.3 | -1.6 | 6.4 | -1.8 | -8.8
O=C(CSc1ccc([N+](=O)[O-])cn1)Nc1nccs1 | -2.7 | -3.5 | 80.6 | -7.4 | -1.1 | 34.5*
Cc1ccc(S(=O)(=O)N2CCN(C(=O)CN3C(=O)c4ccccc4C3=O)CC2)c(C)c1 | 0.2 | -4.5 | -12.6 | -4.6 | · | 1.8
O=[N+]([O-])c1ccc2nc(-c3ccc(Cl)cc3)n(OCc3ccccc3)c2c1 | -0.1 | -0.5 | 4.9 | 4.6 | 7.3 | 34.1*
CCN(C(=O)COC(=O)c1cc(Cl)ccc1OC)c1c(N)n(Cc2ccccc2)c(=O)[nH]c1=O | 12.2* | 8.2 | 2.0 | 0.5 | · | 5.5
CCC1(C)Cc2ccccc2-c2nc(NN)[nH]c(=O)c21 (stereo not given) | -0.8 | 24.8 | -0.3 | -2.9 | 6.4 | 16.0
O=C(OCC(=O)N1CCOCC1)c1ccccc1OCc1ccccc1 | 0.6 | -0.8 | -6.7 | -0.7 | · | 1.1
CCCCCCCCOc1ccc(C2OC34CCCCC3C(C#N)(C#N)C2(C#N)C(=N)O4)cc1 (stereo not given) | 4.3 | 49.8* | -6.6 | 23.7 | -414.0 | -2.2
COc1ccc(-c2sc3cc(OC)c(OC)cc3c2-c2ccc(O)cc2)cc1 | -1.5 | 4.5 | -3.5 | 14.2 | · | -1.8
CN(C)c1ccc(/C=N/NC(=O)c2ccco2)cc1 | 3.1 | -3.2 | -2.8 | -5.6 | -2.7 | 47.4*
COc1cccc(CN(C)C(=O)c2ccc(N3CCCC3)c([N+](=O)[O-])c2)c1 | 3.9 | -4.4 | 4.7 | -3.4 | 0.2 | -3.4
CNc1cnc(-c2ccccc2OC)cn1 | · | 124.9* | · | · | · | 18.6
O=C(N/N=C/c1cccc(Oc2ccccc2)c1)c1ccc(O)cc1O | 2.4 | 0.9 | 10.0 | · | 1.3 | 34.0*
O=C(NC1CCSc2ccccc21)c1cccc([N+](=O)[O-])c1 (stereo not given) | 2.4 | 0.5 | 5.3 | -9.0 | 2.4 | 14.2
Cc1ccc(/C=C2/SC(=S)N(c3ccc(S(=O)(=O)Nc4nccs4)cc3)C2=O)cc1 | 4.1 | 1.7 | 11.3 | 3.3 | 3.5 | 39.3*
SMILES | UGM FP inh | Mtb FBA inh | Mtb bLac sens | Rv3671c protease | RecA intein inh | GDH-TPI counter
O=C(NCc1ccccc1)C(=O)NCC1CCCN1S(=O)(=O)c1cccs1 (stereo not given) | -2.3 | -0.3 | -3.3 | 4.6 | 1.8 | -6.4
C=C1C(=O)O[C@@H]2C[C@@H](C)[C@@H]3C=CC(=O)[C@@]3(C)[C@@H](OC(=O)CC(=O)O[C@H]3[C@@H]4C(=C)C(=O)O[C@@H]4C[C@@H](C)[C@@H]4C=CC(=O)[C@]43C)[C@H]12 | 3.7 | -0.2 | 99.9 | -35.4 | 33.1* | -5.9
O=C(CC1S/C(=N/N=C/c2ccco2)NC1=O)Nc1cccc(Cl)c1Cl (stereo not given) | -2.1 | -0.1 | -0.8 | -30.4 | 1.6 | 42.5*
COc1ccc(OC)c(/C=N/NC(=O)c2cc3c(OC)cccc3[nH]2)c1 | 3.6 | 5.7 | 37.2 | -23.6 | -1.5 | 60.5*
Cc1cccn2c(=O)c3cc(C(=O)NC4CCCC4)c(=N)n(CC4CCCO4)c3nc12 (stereo not given) | -1.1 | + | -4.3 | -20.4 | i | 8.1
C/C(=N\Nc1nc2ccccc2[nH]1)c1cc2ccccc2o1 | 1.3 | 4.0 | 90.7 | 11.1 | 8.3 | 32.6*
C=C1CCC2C(C)(C)[C@@H](O)CC[C@@]2(C)[C@@H]1COc1ccc2ccc(=O)oc2c1 (stereo not given in full) | 0.4 | 23.6 | -0.3 | -30.5 | 4.2 | 14.7
O=C(N/N=C/c1cccc(Oc2ccccc2)c1)c1ccncc1 | -6.3 | -2.1 | 99.0 | -7.1 | 1.9 | 10.5
O=C(Nc1ccc(-c2nc3ccc(NC(=O)c4cccs4)cc3[nH]2)cc1)c1cccs1 | 0.5 | 3.6 | 0.9 | -1.6 | -4.2 | 50.6*
CN(C)C(=O)c1ccc2c(c1[N+](=O)[O-])C(=O)c1ccccc1C2=O | 2.5 | 1.1 | 28.8 | -9.9 | 54.7* | 6.4
COc1ccc2c(C)c(CCC(=O)NCCCN3CCCC3=O)c(=O)oc2c1C | 1.6 | 116.3* | -10.9 | -7.6 | -1.2 | 21.6
Cc1oc2c(C)c3oc(=O)c(CCC(=O)NCCCN4CCCC4=O)c(C)c3cc2c1C | 2.5 | 13.7 | -4.1 | 3.4 | -6.5 | 9.0
Cc1ccc(C)c(NC(=O)C2CCCN(S(=O)(=O)c3c(C)noc3/C=C/N(C)C)C2)c1 (stereo not given) | -0.3 | -4.1 | -3.6 | -12.3 | -2.6 | 38.5*
CN(C(=O)CSc1nnc(CN2CCCC2)n1Cc1ccccc1)c1ccccc1 | 4.6 | -1.5 | -8.4 | -5.1 | 0.6 | -2.1
O=C(Nc1cccc(F)c1)/C(=C/c1ccco1)NC(=O)c1ccco1 | 2.0 | -0.7 | -7.2 | -0.9 | 0.0 | 23.7
COc1cccc(/C=N/NC(=O)c2cc3c(OC)cccc3[nH]2)c1OC | -0.3 | 2.4 | -2.4 | -7.3 | -0.6 | 25.4
COC(=O)c1ccc2cc(F)cc(C)c2n1 | · | 11.0 | · | · | · | ·
CC1C2=C(CC(C)(C)CC2=O)NC2=C1C(=O)CC(C)(C)C2 | -1.5 | + | 5.1 | -6.6 | -390.2 | -2.5
COc1cc2oc(=O)cc(-c3ccc(-c4ccc(CO)cc4)cc3)c2c(OC)c1OC | · | 2.3 | · | · | · | 10.9
C=CCn1c(O)c(N=NC(=O)OC(C)(C)C)c2ccccc21 | -2.6 | 0.0 | -1.3 | -6.9 | -3.1 | 4.4
COc1ccc(N=CC2=C(O)c3ccccc3C2=O)c(OC)c1 | -1.7 | 19.0 | 1.1 | 1.1 | 12.8 | 6.6
CSc1nc(C)c(Cc2c(F)cccc2Cl)c(=O)[nH]1 | 2.9 | 1.0 | 3.0 | -1.4 | -3.7 | 10.2
Cn1cnc2ncnn2c1=S | · | 1.9 | · | · | · | 8.0
CCC(=O)Nn1cnc2c(c1=O)C1(CCCCC1)Cc1ccccc1-2 | -0.4 | 1.6 | -3.5 | -5.5 | 1.6 | -1.9
NC(=O)N/N=C/c1c(Sc2nnnn2-c2ccccc2)nc2ccccn2c1=O | 2.4 | 2.4 | 1.2 | -5.1 | 27.4 | 26.4
COc1cccc(C(=O)Nc2nnc(-c3ccccc3)s2)c1 | -3.9 | 19.2 | 0.5 | · | -0.7 | 35.6*
Cc1ccc2nc(-c3ccc(NS(=O)(=O)c4ccc(F)cc4)cc3)sc2c1 | -0.8 | + | 7.0 | -248.0 | 10.1 | 37.4*
